Source: PubChem BioAssay
Marburg entry inh = inhibitors of Marburg virus binding or cell entry; Marburg virus pseudotyped entry inhibition, cell reporter; Potency, µM (series often up to 37.8 µM), inactives show at the highest dose activity change, negative = inhibition, hits mostly inhibitors; AID 540276; 300,000 tested, 1.8% active; calls by dose curve; tested in HEK293 cells; further: potency means the concentration at half of the fitted maximal effect
HCMV inh = blocks human cytomegalovirus replication | HFF cells, HCMV-luciferase reporter, 72 h; hits give low values | activity change, negative = inhibition, % at 57.5 µM | 410,000 tested, 4.5% active | AID 1259415; in the data active means activity change below about -60%; inconclusive means no clear call, values can overlap the other calls; inactive means above about -39%
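HFF cells seeded 16 h at 37C, treated with compounds, infected with luciferase-reporter HCMV at MOI 1 PFU/cell; luciferase read at 72 h post infection, normalized to buffer-only and Salinomycin controls.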
FMDV inh = blocks foot and mouth disease virus; 410,000 tested, 1.2% active; FMDV antiviral cell-based qHTS; Potency, µM (series often up to 57.9 µM), for inactives: at the top dose activity change, negative = inhibition, actives largely listed as inhibitors; AID 1159524; calls by dose curve; tested in HEK293T cells; further: read-out not given here; potency means the concentration at half of the fitted maximal effect; nearly all actives have a fitted effect of over 45% in size
LASV entry inh = blocks Lassa virus binding to or entry into cells | Lassa virus pseudotype entry inhibition, cell reporter | 300,000 tested, 1.2% active | AID 540256 | Potency, µM (doses to about 37.9 µM), for inactives: at the highest dose activity change, negative = inhibition, usual class: inhibitors; calls by dose curve; tested in HEK293 cells; further: potency means the concentration at half of the fitted maximal effect; nearly all actives have a fitted effect of over 50% in size
HCV inhibitor = inhibitors of hepatitis C virus infection; Huh7.5.1 HCVcc-Cre infection, luciferase reporter, 44 h; Potency, µM (top dose mostly 41.8 µM), for inactives: at the top dose activity change, negative = inhibition, most hits filed as inhibitors; 340,000 tested, 3.4% active; AID 651820; active means well fitted inhibition curve with a large enough effect; inconclusive means small, poorly fitted or top-dose-only effect, or another doubt; inactive means no such curve, though single readings can be large or run the other way; further: potency means the concentration at half of the fitted maximal effect
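Antiviral activity was scored by luciferase reporter output from cells infected with HCVcc-Cre (~0.5 moi) in presence of compound, 44 h infection period, cells seeded 1,000/well 4 h prior.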
* marks the source's active call; other numbers are inactive results; ? = inconclusive; · = not tested or not shown; [ ] = another dose, or the depositor's remark. Rows were chosen to be rich in hits. Some 7.9% of all compounds tested hit in one or more screens of this group. On the % scale 0 is the no-effect control and ±100 the full control effect.

SMILES | Marburg entry inh | HCMV inh | FMDV inh | LASV entry inh | HCV inhibitor
COc1ccc(-n2nc(C(=O)N3CCCC(C)C3)c3c4ccccc4n(C)c3c2=O)cc1Cl (stereo not given) | 7.7%[46.1 µM] | -27.5 | -19.3% | 8.1%[46.1 µM] | ·
Cc1ccc(NC(=O)c2sc3nc(CCl)[nH]c(=O)c3c2C)c(C)c1 | -28.4%[46.1 µM] | 14.6 | ? | 10.7% | 11.2µM*
O=C(Nc1ccc2c(c1)oc1ccc(S(=O)(=O)N3CCCC3)cc12)C1CC1 | -25.0% | ? | · | 11.6µM* | ?
Cc1cc(C(=O)COc2ccc(C#N)cc2)c(C)n1-c1ccc2c(c1)OCO2 | -14.2% | -65.7* | ? | 2.1% | -19.8%
CCn1cnc2cc(NCc3ccccc3Cl)ccc21 | 21.3% | -38.7 | 26.1% | 5.4% | -22.6%
COCCNC(=O)c1ccc(N2CC3CC(C2)c2cccc(=O)n2C3)c(NC(=O)c2c(F)cccc2F)c1 (stereo not given) | · | 0.0 | 11.2% | · | 6.3%
CCOC(=O)c1cccc(NC(=O)CCc2nc3cccnc3n2-c2ccccc2)c1 | -11.8%[46.1 µM] | -18.7 | -1.9% | ? | ·
CCC[C@@H]1NC(=O)CNC(=O)[C@H](Cc2ccccc2)NC(=O)[C@H]([C@H](C)O)NC(=O)[C@H](CCC(N)=O)NC(=O)C(C(C)C(C)Cl)NC(=O)[C@H](CC(C)C)N(C)C(=O)[C@H](C)NC(=O)CC(O)C(NC(=O)[C@@H](CC(C)C)NC=O)C(C)OC1=O (stereo not given in full) | · | 18.3 | · | · | ·
Cc1ccccc1C(=O)c1c[nH]c(C(=O)N2CCN(c3ccccc3F)CC2)c1 | ? | -37.8 | ? | ? | ?
COC(=O)c1cc(C)nc2c1c(=O)nc(SCc1cccc(C(F)(F)F)c1)n2C1CC1 | · | 16.2 | -3.2% | 9.0%[46.1 µM] | ·
CSCC(C)N1CCC(n2nccc2NC(=O)CCc2ccccc2)CC1 (stereo not given) | · | 15.5 | 12.5% | · | 9.2%
C#Cc1ccc([C@H]2C=C(C(=O)N3CCN(Cc4ccccc4)CC3)O[C@@H](OCc3ccc(CO)cc3)C2)cc1 | · | -76.0* | -27.9% | · | ?
CC(Sc1nnnn1C)C(=O)NC1CCCC1 (stereo not given) | ? | -36.3 | -6.6% | ? | 12.1%
Cc1nn(-c2ccccc2)c(C)c1/C=N/NC(=O)c1cc(-c2ccc(Br)s2)[nH]n1 | 7.3µM* | -27.8 | -16.3% | 6.51µM* | ?
COc1ccccc1C(=O)O/N=C(\N)c1ccccn1 | 3.55µM* | 19.2 | -17.1% | ? | 8.8%
Cn1c(=O)n(Cc2ccccc2Br)c2ccccc21 | ? | -61.8* | -15.1% | · | -12.5%
COc1ccccc1NS(=O)(=O)c1cc(C(=O)NCC(C)(C)N2CCOCC2)ccc1C | 9.7%[46.1 µM] | -11.0 | 0.3% | -4.9% | 15.9%
Cc1oc(-c2ccc(Cl)cc2)nc1CN1CCCC(C(=O)NCCCN2CCOCC2)C1 (stereo not given) | ? | ? | 0.0% | ? | 6.31µM*
COc1cc(/C=N/Nc2ccc(C(=O)O)cc2)cc(OC)c1OC | · | 69.1 | 12.8% | · | 29.7%
CC(C)(C)c1ccc(S(=O)(=O)N2CCNC(=O)C2)cc1 | 13.4%[46.1 µM] | -18.5 | 4.4% | 23.2%[46.1 µM] | 15.8%
CN(c1ccc(C(=O)N2CCN(Cc3ccc4c(c3)OCO4)CC2)cc1)S(=O)(=O)c1ccccc1 | ? | -100.7* | ? | -27.1% | 6.31µM*
CCOc1ccc(OCC)c(NC(=O)CCc2nc3cccnc3n2-c2ccccc2)c1 | 1.6%[46.1 µM] | -6.0 | -19.5% | -5.3%[46.1 µM] | ·
Cc1cccc(C(=O)N(Cc2cccs2)C2CCS(=O)(=O)C2)c1 (stereo not given) | · | -9.0 | -7.8% | · | 9.4%
CC(C)(C)c1cc(Cl)c(O)c(NC(=S)NC(=O)c2cccnc2)c1 | ? | -95.3* | -9.4% | -19.8% | ?
Oc1ccc(NCc2ccc(OCc3ccccc3Cl)cc2)cc1 | ? | 6.6 | 13.3% | ? | ·
SMILES | Marburg entry inh | HCMV inh | FMDV inh | LASV entry inh | HCV inhibitor
COc1ccc(CNC(=O)C2CCCCN2S(=O)(=O)c2ccc(F)cc2)cc1 (stereo not given) | · | -12.7 | -6.5% | ? | ·
COc1ccccc1C(=O)N1CCOc2ccc(CN3CCN(Cc4ccccn4)CC3)cc2C1 | · | · | -7.3% | · | ·
CCOc1ccc(NC(=O)CSc2nnc(Cn3cnc([N+](=O)[O-])n3)n2C)cc1 | -5.2% | -39.8 | 15.1% | ? | 1.5%
CCN1CCN(CCCNC(=O)c2ccc3c(c2)N(Cc2ccccc2)CCS3)CC1 | · | -32.5 | -3.3% | · | 10µM*
CN1C(=O)c2ccccc2Sc2ccc(NC(=O)NCc3ccc(Cl)cc3)cc21 | ? | -89.3* | ? | -20.5%[46.1 µM] | ·
COCCC(=O)N1CCc2ccc(NC(=O)c3ccc(C(F)(F)F)cc3)cc2C1 | · | -64.7* | ? | · | 10µM*
CC1=C(C)/C(=N\OS(=O)(=O)c2ccccc2)C=CC1=O | 7.94µM* | · | 11.2µM* | ? | 12.6µM*
CC(=O)c1cccc(NC(=O)c2ccc(N(Cc3ccc(C)cc3)S(C)(=O)=O)cc2)c1 | ? | -6.8 | ? | ? | 12.6µM*
Fc1cccc(Cc2noc(CN3CCCN(C4Cc5ccccc5C4)CC3)n2)c1 | 11.2µM* | -10.7 | 7.3% | 6.9%[46.1 µM] | -3.5%
CC[C@H](CO)NC(=O)[C@H]1C=C2c3cccc4[nH]cc(c34)C[C@H]2N(C)C1 | -42.0% | · | · | · | ·
O=C(Nc1sc2c(c1C(=O)Nc1ccc(Cl)cc1)CCCC2)c1cccs1 | · | 8.7 | ? | -1.2%[46.1 µM] | ·
COc1ccc(CN(C(=O)CSc2nnc(-c3c[nH]c4ccccc34)o2)c2ccc(F)cc2)cc1OC | ? | -70.1* | ? | 7.08µM* | 5.01µM*
O=C(O)CC/C=C\C[C@@H]1CO[C@H](c2ccccc2Cl)O[C@@H]1c1ccccc1O | · | · | -9.9% | · | ·
COC(=O)C12OCC34C(CC5C(C)=C(O)C(=O)CC5(C)C3C(O)C1O)OC(=O)C(OC(=O)/C=C(\C)C(C)C)C24 (stereo not given) | ? | -98.4* | -31.3% | ? | ?
Cc1cccc(-n2cc[nH]c2=S)c1C | ? | -69.0* | -13.5% | 11.8% | 2.6%
CCCCCCCCCCCCCCCC[n+]1cccc2ccccc21 | ? | -98.2* | ? | 7.94µM* | 4.47µM*
CCc1nc(NCC2CCCO2)c2oc3ccccc3c2n1 (stereo not given) | 1.6% | -83.6* | 0.0% | 5.7% | ?
O=C(NCCCO)c1cc2c(cn1)[nH]c1ccccc12 | · | 31.8 | 37.3% | · | -4.7%
Cc1ccc(-n2nc3c(=O)n(CC(=O)c4ccc(F)cc4)nc(C)c3c2C)cc1 | 27.7% | -31.1 | 25.1µM* | 1.6% | ?
Cc1ccc(/C=N/NC(=O)CNC(=O)COc2ccccc2)cc1 | 5.2% | -61.3* | 0.0% | 12.4% | 1.7%
COc1ccc(/C=N\NC(=O)c2ccccc2)cc1COc1ccccc1 | -30.0% | 37.0 | -8.4% | ? | -14.9%
CCN(CC)c1ccccc1 | -0.2% | -37.1 | -22.8% | · | 1.2%
CCOC(=O)c1ccc(NC(=S)N(CCCN2CCN(C)CC2)Cc2cccs2)cc1 | ? | 7.6 | 8.7% | · | ?
CC(=O)c1c[nH]c(C(=O)Nc2ccc(N3CCCCCC3)cc2)c1 | 0.5% | ? | -23.9% | -7.4% | ?
Cc1ccc(Cl)cc1N1CCN(C(=O)Cc2cn(C)c3ccccc23)CC1 | ? | 45.3 | ? | ? | ?
CCn1nccc1C(=O)Nc1ccc(C(=O)OC(C)C)cc1 | · | -11.6 | 7.9% | · | ?
O=C(Nc1ccc(Cl)cc1)c1csc(N2CCN(Cc3ccccc3)C2=O)n1 | · | -12.4 | · | · | ·
CCOC(=O)N1CCN(c2c(N3CCN(C(=O)OCC)CC3)c(=O)c2=O)CC1 | · | 9.6 | 0.0% | · | 18.2%
